Screens deposited in PubChem BioAssay by National Center for Advancing Translational Sciences (NCATS).
The entries come from a sample that favours hits as a whole.
DT40 TDP1 no CPT = qHTS for Inhibitors of human tyrosyl-DNA phosphodiesterase 1 (TDP1): qHTS in cells in absence of CPT. Potency, µM (doses to about 46.2 µM), without a hit: at the highest dose activity change, negative = growth inhibition, most hits filed as inhibitors. DT40 Tdp1-/- hTDP1 cells, no CPT, ATP luminescence, 48 h. hit rate 15% among 420,000. AID 686978, 2013; further: potency means the concentration at half of the fitted maximal effect; nearly all actives have a fitted effect of over 55% in size
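Seeded 400 DT40-hTDP1 cells/well (vehicle DMSO, no 20 nM CPT); pinned compounds; ≥48 hr at 37 °C; CellTiter-Glo luminescence as viability measure.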
DT40 TDP1 CPT = growth inhibition of DT40 Tdp1-/-;hTDP1 cells with camptothecin (screen for TDP1 inhibitors) | chicken DT40 Tdp1-/-;hTDP1 cells + 20 nM CPT, ATP luminescence, 48 h | Potency, µM (highest dose often 46.2 µM), for inactives: at the highest dose activity change, negative = growth inhibition, usual class: inhibitors | hit rate 12% among 420,000; further: potency means the concentration at half of the fitted maximal effect; nearly all actives have a fitted effect of over 55% in size
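Chicken DT40 Tdp1-/- cells complemented with human TDP1, 400 cells/well, exposed to compounds plus 20 nM camptothecin for at least 48 h at 37 C; viability read as ATP content by CellTiter-Glo luminescence.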
IL1B secr inh = inflammasome signaling inhibition, IL-1 beta readout; THP-1 LPS/ATP IL-1B secretion, AlphaLISA, 16 h; stronger effect = lower value; activity change, % at 57.5 µM; hit rate 4.7% among 360,000; AID 743279; in the data active means activity change below about -50%; inconclusive means mostly about -30% to -49%
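THP-1 cells pretreated 1 hr with compounds (up to 57.5 uM final), then stimulated with LPS (250 ng/mL final) plus ATP (1.25 mM final); secreted IL-1B measured by AlphaLISA after 16 hr, decreased signal indicating inhibition.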
ALOX12 inh = ALOX12 (human) lipoxygenase inhibition; P18054; purified 12hLO, xylenol orange hydroperoxide absorbance; Potency, µM (titrated, usually from 108 µM), for inactives: top-dose activity change, negative = inhibition, hits mostly inhibitors; hit rate 1.1% among 580,000; AID 1671190; further: potency means the concentration at half of the fitted maximal effect
Target sequence (P18054 whole entry, looked up): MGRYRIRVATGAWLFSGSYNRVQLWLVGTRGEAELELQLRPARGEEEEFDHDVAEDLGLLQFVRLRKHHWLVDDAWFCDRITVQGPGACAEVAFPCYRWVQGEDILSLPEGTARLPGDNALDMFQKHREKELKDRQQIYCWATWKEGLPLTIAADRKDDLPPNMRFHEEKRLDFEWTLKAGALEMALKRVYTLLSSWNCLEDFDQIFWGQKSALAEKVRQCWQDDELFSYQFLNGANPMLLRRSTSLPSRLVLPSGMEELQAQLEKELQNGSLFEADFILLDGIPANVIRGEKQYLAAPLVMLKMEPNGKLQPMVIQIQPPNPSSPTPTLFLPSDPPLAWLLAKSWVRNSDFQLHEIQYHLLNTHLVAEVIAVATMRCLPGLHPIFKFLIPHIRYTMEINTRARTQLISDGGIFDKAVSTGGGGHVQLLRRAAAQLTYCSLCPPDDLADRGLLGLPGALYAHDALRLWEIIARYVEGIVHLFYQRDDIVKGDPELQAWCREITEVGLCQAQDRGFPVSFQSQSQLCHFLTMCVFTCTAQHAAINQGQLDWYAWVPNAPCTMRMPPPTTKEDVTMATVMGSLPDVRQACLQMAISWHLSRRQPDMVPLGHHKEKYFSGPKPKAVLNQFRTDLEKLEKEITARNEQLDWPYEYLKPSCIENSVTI
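Purified human 12hLO at 150 nM in 25 mM Hepes, 0.01% Triton X-100, pH 7.0, preincubated 15 min at room temperature with compound. Reaction started with 40 uM arachidonic acid, 30 min at room temperature. Hydroperoxide measured by Fe-xylenol orange, 573/405 nm absorbance ratio.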
HT1080 IDH1KD tx = kills HT-1080 cells with IDH1 knockdown | HT-1080 IDH1 knockdown viability, ATP luminescence, 48 h | Potency, µM (doses to about 46.1 µM), without a hit: at the highest dose activity, negative = toxicity, hits mostly cytotoxic | hit rate 2% among 360,000;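 further: potency means the concentration at half of the fitted maximal effect; 0% = DMSO wells and -100% = cell-free medium wells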
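Assay cells: HT-1080 with IDH1 knockdown, 750 per well, RPMI/5% FBS. Exposure: 48 h at 37 °C following 2 h pre-incubation. Read: CellTiter-Glo luminescence; fitted concentration-response, curve class assigned.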
HT1080NT lethal = kills 2HG-producing HT-1080-NT fibrosarcoma cells | HT-1080-NT fibrosarcoma viability, CellTiter-Glo ATP luminescence, 48 h | Potency, µM (doses to about 46.1 µM), without a hit: at the top dose activity, negative = less viability, actives largely listed as cytotoxic | hit rate 1.6% among 360,000 | AID 686970;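 further: NT is the 2HG producing partner of a matched IDH1 knockdown line; potency means the concentration at half of the fitted maximal effect; 0% = DMSO-treated cells and -100% = media-only wells without cells; nearly all actives have a fitted effect of over 55% in size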
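Read-out is CellTiter-Glo luminescence after 10 minutes at room temperature, following 48 hours' compound treatment of HT-1080-NT cells (750 cells/well, RPMI, 5% FBS, 37 degrees C).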
The depositor's hits bear a star; i = inactive; ? = inconclusive; / = no result given; [ ] = dose if it differs, or a comment. Unless noted, the call rests on the fitted dose curve; in most records, active means well fitted curve in the direction sought with a large enough effect; inconclusive means small, poorly fitted or top-dose-only effect, or another doubt; inactive means no such curve, though single readings can be large; an effect the other way counts as inactive or inconclusive. Unless noted, on the % scale 0 is the no-effect control and ±100 the full control effect.

SMILES | DT40 TDP1 no CPT | DT40 TDP1 CPT | IL1B secr inh | ALOX12 inh | HT1080 IDH1KD tx | HT1080NT lethal
CCn1c(=O)n(CC)c2cc(N3CCCCC3)c(NC(=O)Nc3cc(Cl)ccc3OC)cc21 | 18µM* | 23µM* | / | 3% | / | /
Cc1cc(C(C)(C)C)ccc1OCCOCCN1CCCC1 | ? | ? | -21 | ? | -7% | -1%
Cc1c(C(=O)N2CCCC2)c(S(=O)(=O)Nc2ccccc2Cl)c(C)n1C | 17% | 2% | 0 | -3% | 0% | -1%
O=C(c1ccco1)N1CCC2CC1c1c(Cl)cccc12 (configuration not stated) | ? | ? | 24 | 1% | -6% | -8%
CC(CN1CCN(CCOCCO)CC1)CN1c2ccccc2Sc2ccc(Cl)cc21 (configuration not stated) | ? | ? | -26 | -26% | ? | 23µM*
O=C(CCCCCNc1nc(=S)[nH]c2ccccc12)NCCc1ccccc1 | ? | ? | 27 | -31% | -4% | -4%
CC(COc1ccc(CC#N)cc1)CN1CCC(C(O)(c2ccccc2)c2ccccc2)CC1 (configuration not stated) | / | / | / | 12% | / | /
Cc1noc(/C=C/c2nn(C)cc2Cl)c1[N+](=O)[O-] | 12µM* | 21µM* | -78* | -5% | ? | -28%
COc1ccc(C(=O)Oc2cccc(C)c2C)cc1 | / | / | / | -29% | / | /
CCN(CC)C(=O)CSC1=C(C#N)C(c2cccs2)C=C(C)N1 (configuration not stated) | 23µM* | ? | -13 | ? | -2% | 2%
CSc1ccc(CCNc2ncnc3onc(-c4ccc(Cl)cc4)c23)cc1 | 10µM* | 16µM* | / | -13% | / | /
O=C(c1ccc2[nH]ccc2c1)N1CCN(c2cc(-c3ccccc3)[nH]n2)CC1 | / | / | / | 3% | / | /
CCc1ccc(/C(C)=N/NC(=O)c2ccccn2)cc1 | 4% | -3% | 0 | -3% | 1% | -12%
Cc1cc(C[n+]2cc(Br)ccc2N)c2ncccc2c1 | 10µM* | 12µM* | -62* | -4% | ? | -7%
CC(=O)c1cccc(NC(=O)c2cc(-c3ccco3)nc3ccccc23)c1 | 18µM* | 13µM* | 6 | 28µM* | -12% | -5%
COc1ccc(/C=C2\SC(=S)N(CCC(=O)NCCc3ccc(O)cc3)C2=O)cc1 | 16µM* | ? | -8 | 19% | 9% | -4%
CCOc1cccc(-c2nnc3n2N=C(c2cc(OC)ccc2OC)CS3)c1 | 8.2µM* | ? | -25 | 0% | -29% | -30%
CCn1nc(C)c(CNC(=O)CC2C(=O)NCCN2CC(C)(C)C)c1C (configuration not stated) | 24% | 1% | 13 | -4% | 3% | 7%
COc1cc(S(=O)(=O)n2c(C)nc3ccccc32)ccc1F | ? | ? | 32 | ? | ? | ?
O=c1cc(CN2CCN(c3cccc(Cl)c3)CC2)c2cc(O)c(-c3ccccc3)cc2o1 | 18µM* | 13µM* | 26 | 175% | 0% | -3%
Cc1ccc(Cl)cc1N1CCN(C(=O)c2cnn(C)c2C2CCN(C(=O)OC(C)(C)C)CC2)CC1 | 5.8µM* | 6.5µM* | / | 0% | / | /
Cn1cnc(C(=O)N2CCCC(c3nc(-c4cccnc4)no3)CCNC(=O)CC2)c1 (configuration not stated) | / | / | / | -7% | / | /
C=CCOc1ccc(/C=C/C(=O)OCC(=O)N2CCN(S(=O)(=O)c3ccc(C)cc3C)CC2)cc1 | 7.3µM* | ? | 15 | 23% | 14% | 2%
COC(=O)c1cc([N+](=O)[O-])c(-n2cncn2)c([N+](=O)[O-])c1 | 5.8µM* | 5.8µM* | -14 | -20% | -3% | 3%
O=c1[nH]c2cc3c(cc2cc1C(c1nnnn1Cc1ccccc1)N1CCCCCC1)OCCO3 (configuration not stated) | ? | 16µM* | -15 | -8% | -4% | -19%
SMILES | DT40 TDP1 no CPT | DT40 TDP1 CPT | IL1B secr inh | ALOX12 inh | HT1080 IDH1KD tx | HT1080NT lethal
CS(=O)(=O)c1ccccc1C(=O)Nc1cccc2ncccc12 | 0% | -6% | -1 | -19% | 2% | 4%
COc1cccc(CN2CCNc3cc(-c4ccccc4)ncc3C2)c1 | / | / | / | 16%[176 µM] | / | /
CC(C)[C@H]1COCCS(=O)(=O)N1Cc1ccc(Cl)cc1 | ? | ? | -4 | ? | -2% | -4%
Cc1cc(C)c(NC(=O)CSc2nc(COc3ccccc3)nc3ccccc23)c(C)c1 | 18µM* | 23µM* | -64* | 19% | ? | 8%
Cc1ccc(CCNC(=O)CCc2cn(Cc3ccccc3C)c3ccccc23)cc1 | 16µM* | 18µM* | / | -12% | / | /
Oc1c(C2CCCCC2)cccc1C1CCCCC1 | / | / | / | -10% | / | /
